CYP2C9 inhib = inhibitors of human CYP2C9; CYP2C9 Supersomes, luciferin-H conversion, luminescence; inhibition, % at 5 µM; 20% of 96,000 active; AID 777;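 active = blocking of liver enzyme CYP2C9 beyond about 50% at 5 µM, limit read from the data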
Target sequence (P11712 whole entry, looked up): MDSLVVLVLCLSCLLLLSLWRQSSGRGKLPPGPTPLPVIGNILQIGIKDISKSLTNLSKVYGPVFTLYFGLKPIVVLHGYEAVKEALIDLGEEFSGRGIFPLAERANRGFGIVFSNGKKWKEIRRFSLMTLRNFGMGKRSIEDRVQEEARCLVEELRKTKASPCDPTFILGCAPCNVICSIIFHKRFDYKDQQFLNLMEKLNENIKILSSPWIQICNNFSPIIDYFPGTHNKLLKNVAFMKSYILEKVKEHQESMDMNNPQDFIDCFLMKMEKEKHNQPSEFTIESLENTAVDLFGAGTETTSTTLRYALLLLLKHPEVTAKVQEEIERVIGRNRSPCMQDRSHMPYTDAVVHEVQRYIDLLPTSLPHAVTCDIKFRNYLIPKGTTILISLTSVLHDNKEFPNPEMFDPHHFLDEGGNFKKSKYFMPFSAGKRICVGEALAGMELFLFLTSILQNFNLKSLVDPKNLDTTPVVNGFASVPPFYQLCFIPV
CYP2C9 act = activators of human CYP2C9. AID 1024. activation factor at 5 µM. 1.4% of 96,000 active. P11712. recombinant CYP2C9, luciferin-H conversion, luminescence; stronger effect = higher value; factor 1 = untreated enzyme, 0 = blocked;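 active = activation factor of 2 or more for CYP2C9 at a 5 µM dose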;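 also: 0 = sulfaphenazole-blocked wells and 1 = vehicle-only wells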
Pyk2 oligo antag = Pyk2 (human) oligomerization antagonism; Q14289; Q293 cells, Pyk2 FERM NanoBiT luminescence; stronger effect = lower value; z-score (the deposit names both 25 µM and 10 µM); 0.83% of 99,000 active; AID 1347419;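 active = Z-score of -3 or lower, scaled per plate to the spread of control and sample wells; inactive = z-score above -3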;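 also: negative z-score means lost luminescence so less FERM oligomerization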
CYP2C19 inhib = blocks human cytochrome P450 2C19; P33261; CYP2C19 Supersomes, luciferin-H EGE luminescence, 30 min; inhibition, % at 5 µM; 21% of 96,000 active;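 active = CYP2C19 inhibition above a set limit at 5 µM in the primary screen, cut at about 50% in these data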;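 also: plate controls were negative control wells for no effect and 2.5 mM tranylcypromine positive control for full effect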
CYP2C19 act = increases human CYP2C19 enzyme activity; recombinant CYP2C19, luciferin-H EGE luminescence; stronger effect = higher value; 0 = fully inhibited enzyme, 1 = untreated enzyme; activation factor at 5 µM; 96,000 tested, under 10 active;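 active = activation factor of at least 2 at 5 µM in the primary screen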;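 also: 0 = wells with 2.5 mM tranylcypromine and 1 = vehicle-only wells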
* = called active by the depositor; / = no result shown. Shown are actives, neighbours in structure and some others; about 28% of the full set was active somewhere.

SMILES | CYP2C9 inhib | CYP2C9 act | Pyk2 oligo antag | CYP2C19 inhib | CYP2C19 act
CCOC(=O)c1ccccc1NC(=O)CSc1nnnn1C | / | / | 0.26 | / | /
O=C(COc1ccc(Cl)cc1)Nc1ccc2oc(-c3ccncc3)nc2c1 | 62* | 0.4 | 0.35 | 52* | 0.5
CCOC(=O)c1cnc(-c2ccccc2)nc1Oc1cccc(Cl)c1 | 51* | 0.5 | 0.24 | 3 | 1
Cc1noc(C)c1CSc1nnc(-c2ccncc2)n1-c1cccc(Cl)c1C | 94* | 0.1 | -1.3 | 100* | 0
CCN1CNC(=S)N(c2cccc(C)c2C)C1 | 11 | 0.9 | 0.19 | -6 | 1.1
O=C(Cc1cccs1)N1CCN(c2nc(-c3ccc(Cl)cc3)cs2)CC1 | 91* | 0.1 | 0.39 | 65* | 0.3
Fc1ccccc1OCCCCCCN1CCCC1 | 12 | 0.9 | 1.5 | 14 | 0.9
CCCCN(C(=O)Cn1nnc2ccccc21)C(C(=O)NCCOC)c1cccs1 (stereo not drawn) | / | / | -0.3 | / | /
COc1ccc(-c2cc(C(F)(F)F)n3nc(C(=O)N4CCCC4)cc3n2)cc1 | -13 | 1.1 | 0.4 | 12 | 0.9
O=C(CCS(=O)(=O)c1ccc(Br)s1)NCc1ccccc1 | 34 | 0.7 | 0.42 | 60* | 0.4
O=C(COC(=O)c1cncc(Br)c1)NCCC1=CCCCC1 | 72* | 0.3 | 0.9 | 88* | 0.1
CC(=O)C1=C(O)C(=O)N(CC#N)C1c1cccs1 (stereo not drawn) | -19 | 1.2 | 0.79 | -20 | 1.2
Cc1ccc(S(=O)(=O)N2c3ccccc3NC(=O)CC2C)cc1 (stereo not drawn) | 4 | 1 | 0.89 | 3 | 1
CCCC(c1nnnn1Cc1ccc(OC)cc1)N1CCC(C(N)=O)CC1 (stereo not drawn) | 33 | 0.7 | 0.62 | 47 | 0.5
O=c1ccc(Cc2ccccn2)n[nH]1 | -12 | 1.1 | 0.07 | -18 | 1.2
COc1ccc(S(=O)(=O)Nc2cccc(NC(C)=O)c2)cc1 | 30 | 0.7 | 0.22 | 95* | 0
O=C(c1cc(-c2cccs2)on1)N1CCN(c2ccc(F)cc2)CC1 | 22 | 0.8 | -0.5 | 12 | 0.9
Cc1ccc(NC(=O)CSc2nnc(-c3ccncc3)n2N)cc1C | 53* | 0.5 | 0.22 | 29 | 0.7
O=C(C1CCCN(S(=O)(=O)c2cccc3nsnc23)C1)N1CCN(c2ccccn2)CC1 (stereo not drawn) | 76* | 0.2 | 0.58 | 29 | 0.7
CCOC(=O)C1=C(N)Oc2c(oc(CO)cc2=O)C1c1c(F)cccc1Cl (stereo not drawn) | 59* | 0.4 | 0.52 | 71* | 0.3
Cc1cc2nc(CCN3CCOCC3)n(S(=O)(=O)c3ccc(C(C)(C)C)cc3)c2cc1C | / | / | -0.24 | / | /
Cc1ccc2nc(N3CCN(C(=O)c4cccs4)CC3)c(C#N)cc2c1 | 41 | 0.6 | 1.5 | 30 | 0.7
Cc1cc(C)c(S(=O)(=O)N(C)CC(N)=O)c(C)c1 | -38 | 1.4 | 0.92 | -10 | 1.1
CC(C)Oc1ccc(CNC(=S)N/N=C/c2ccc([N+](=O)[O-])cc2)cc1 | 36 | 0.6 | 0.66 | -4 | 1
O=C(c1cnn2cccnc12)N1CCN(c2ccccc2)CC1 | -26 | 1.3 | 1.3 | 87* | 0.1
SMILES | CYP2C9 inhib | CYP2C9 act | Pyk2 oligo antag | CYP2C19 inhib | CYP2C19 act
Cc1cc2c3c(c1)C1(C(=O)N3C(C)(C)CC2C)C(C#N)=C(N)Oc2cc(O)ccc21 (stereo not drawn) | 90* | 0.1 | 2.2 | 79* | 0.2
O=C(CSc1nnc(-c2ccco2)n1Cc1ccco1)NCc1ccccc1 | 85* | 0.2 | -0.19 | 66* | 0.3
COc1cc(C2CC(=O)c3cnc(NC(=O)COc4ccccc4)nc3C2)cc(OC)c1OC (stereo not drawn) | 19 | 0.8 | -3.1* | 15 | 0.9
Nc1c(S(=O)(=O)c2ccccc2)c2nc3ccccc3nc2n1/N=C/c1ccco1 | 21 | 0.8 | -0.9 | 8 | 0.9
CCSc1cnc(-c2ccccc2)n1CC | 12 | 0.9 | -0.85 | 39 | 0.6
CC(=O)OC(C(=O)NCc1ccc2c(c1)OCO2)c1ccccc1Cl (stereo not drawn) | 54* | 0.5 | -0.21 | 93* | 0.1
COc1ccc(C2C=C(c3ccc(C)c(C)c3)Nc3ncnn32)c(OC)c1OC (stereo not drawn) | 92* | 0.1 | / | 96* | 0
CCOC(=O)c1nnn(-c2nonc2N)c1CNc1ccccc1 | 53* | 0.5 | -0.38 | 7 | 0.9
CCN(CC)S(=O)(=O)c1ccc2oc(SCC(=O)NCc3ccccc3)nc2c1 | 90* | 0.1 | 0.74 | 97* | 0
CCCc1[nH]nc2c1C(c1ccccc1OCC)C(C#N)=C(N)O2 (stereo not drawn) | 1 | 1 | 0.1 | 15 | 0.8

From PubChem BioAssay
